Screens deposited in PubChem by National Center for Advancing Translational Sciences (NCATS).
PINK1 expr mod: changes PINK1 expression; PINK1 immunofluorescence, high-content cytometry, 24 h; Potency, µM (highest dose often 76.6 µM), for inactives: at the highest dose activation (PINK1 increase), actives largely listed as activators; 410,000 compounds, 0.2% hits; AID 624263; active = well fitted activation curve with a large enough effect; inconclusive = small, poorly fitted or top-dose-only effect; cell line not stated here; also: % of control where 0% means no effect; nearly all actives have a fitted effect of over 65% in size
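A stable cell line was treated with compounds at 5 concentrations for 24 hours, with CCCP as control. PINK1 levels and mitochondrial localization were measured by immunofluorescence with mitochondrial, cell and nuclear markers after fixation, read by laser-scanning cytometry.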
Epigenetic derep: regulators of epigenetic silencing causing reporter derepression in mouse cells. Potency, µM (series often up to 53.9 µM), inactives show at the highest dose GFP activation, hits mostly activators. murine LDR cells, GFP reporter derepression, 30 h. 280,000 compounds, 0.2% hits. AID 1865; also: % of control where 0% means no effect; nearly all actives have a fitted effect of over 60% in size
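In this reporter-derepression format, murine cells bearing a silenced integrated CMV-GFP locus incubate with test compound (30 h, 37 C), then are washed and imaged; fluorescent objects of 20–120 um count as induced cells.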
Nrf2 activator: Nrf2 pathway activation; AREc32 ARE-luciferase reporter (MCF7-derived line), luminescence, 24 h; Potency, µM (titrated, usually from 46.1 µM), without a hit: top-dose activation, usual class: activators; 410,000 compounds, 0.31% hits; also: % of control where 0% means no effect; nearly all actives have a fitted effect of over 65% in size
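AREc32_Fluc, 1000 cells/well, OPTI-MEM + 5% FBS, o/n 37 deg C 5% CO2; 23 nL cpd by pin tool, 24 hr; Steady-Glo 30 min RT, luminescence.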
Nrf2 block: inhibitors of Nrf2 signaling; 360,000 compounds, 2.1% hits; AID 504444; A549 ARE-Fluc reporter, luciferase luminescence, 18-24 h; Potency, µM (doses to about 46 µM), for the others: at the top dose activity change, negative = inhibition, hits mostly inhibitors; also: % is scaled to controls: 0 for no effect and ±100 for the full control effect; nearly all actives have a fitted effect of over 60% in size
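A549 ARE_Fluc cells, 5000/well, 5% FBS OPTI-MEM; compounds in dose-response, 18-24 h at 37 °C/5% CO2; CellTiter-Fluor viability read (Ex 405/Em 525), then BugLite luciferase luminescence = Nrf2 activity.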
A549 viability: counter-screen for Nrf2 inhibitors: cytotoxicity in A549 cells | Potency, µM (titrated, usually from 46 µM), inactives show at the top dose activity change, negative = cytotoxicity, hits mostly inhibitors | AID 504648 | A549 ARE-Fluc cells, CellTiter-Fluor viability, 18-24 h | 390,000 compounds, 0.16% hits; also: % is scaled to controls: 0 for no effect and ±100 for the full control effect
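A549 ARE_Fluc cells in 5% FBS OPTI-MEM were exposed to compounds in concentration-response for 18-24 h at 37 deg C. Viability was read by CellTiter-Fluor fluorescence (Ex 405/Em 525) after 30 min, before the luciferase read.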
* marks the source's active call; other numbers are inactive results; ? = inconclusive; . = no result given; [ ] = remark or other dose. A selection: hits, their analogues and other compounds. The true share with any hit is near 2.4%. Unless noted, calls follow the shape of the dose curve; as a rule, active = well fitted curve in the direction sought with a large enough effect; inconclusive = small, poorly fitted or top-dose-only effect, or another doubt; inactive = no such curve, though single readings can be large; an effect the other way counts as inactive or inconclusive. Potency is read from the fitted curve at half-maximal effect.

SMILES	PINK1 expr mod	Epigenetic derep	Nrf2 activator	Nrf2 block	A549 viability
CC(=O)c1ccc(F)c(-c2cc(C)cc3c2OC(CNC(=O)C2CCCCN2C)C3)c1 (stereo unspecified)	1%	.	.	.	.
Cc1ccccc1CNC(=O)CCSCc1cnn(-c2ccccc2)c1-n1cccc1	-1%	11%	-1%	?	11%
CCOc1ccc(-c2nnc(SCC(=O)NC(C)(C)C)nc2-c2ccc(OCC)c(OC)c2)cc1OC	2%	.	0%	?	-8%
CCN(CC)CCC(=O)Nc1cccc2c1C(=O)c1ccccc1C2=O	-2%	?	-2%	16µM*	21µM*
CC(C)NC(=O)c1cn([C@H]2CC[C@@H](NC(=O)/C=C/c3cccs3)CC2)nn1	1%	.	.	.	.
COc1ccc(NC(=O)Cn2nnc(C(=O)NCc3cccs3)c2N)c(OC)c1	0%	.	0%	18µM*	?
CC1(O)CC(c2ccc(Cl)cc2)=NN1C(=O)c1ccc([N+](=O)[O-])cc1 (stereo unspecified)	?	0%	7%	18µM*	?
COc1ccc2c(c1)CCc1cc(C(=O)N3CCN(c4ccc(N5CCOCC5)nn4)CC3)sc1-2	2%	0%	3%	18µM*	-4%
CCOC(=O)c1cnc2ccc(OC)cc2c1NCCc1ccc(OC)c(OC)c1	?	-2%	0%	16µM*	?
CSc1ccc(/C=C2\C=Cc3cc([N+](=O)[O-])ccc32)cc1	8%	.	.	.	.
CC(C)(C)c1ccc(C(=O)Nc2ccc(CC(=O)O)cc2)o1	4%[38.3 µM]	0%	-2%	3.7µM*	1%
N/C(=N\OC(=O)c1ccco1)c1cccc(Br)c1	10%[38.3 µM]	-1%	4.5µM*	?	0%
Cc1cc2c(s1)c1cnn(Cc3c(F)ccc(C)c3Cl)c(=O)c1n2C	.	.	.	13%	-2%
Cc1ccc(OCCOC(=O)c2cc(S(=O)(=O)N3CCCCC3)ccc2N2CCOCC2)cc1	3%	.	2%	12µM*	-10%
CCC(=O)NC(c1ccc(Cl)cc1Cl)c1ccc2cccnc2c1O (stereo unspecified)	-2%	.	10%	?	-18%
CC1(C)CC(=O)C2=C(C1)NC1=C(C(=O)c3ccccc31)C2c1ccccc1 (stereo unspecified)	2%	4%	3%	-21%	?
CSC1=NSC2=NC(=O)/C(=C/c3coc4ccccc4c3=O)C(=N)N12	9%	-2%	26%	-2%	2%
CC1=C(c2ccc(Cl)cc2)S(=O)(=O)N=C1N1CCN(c2cccc(C)c2)C(C)C1 (stereo unspecified)	-1%	5%	0%	23µM*	-4%
COc1ccc(C2Nc3ccccc3C(=O)N2CCCN(C)C)cc1COc1ccc(NC(C)=O)cc1 (stereo unspecified)	.	.	.	-4%	1%
FC(F)Sc1ccc(-n2cc(-c3ccccc3)[n+]3c2CCC3)cc1	1%	1%	-1%	?	-7%
CCCCC#Cc1cncc(C(=O)NN)c1	-1%	3%	0%	18µM*	3%
Cc1ccc(NC(=O)CN2CCc3cc4c(cc3C2C)OCCCO4)cc1 (stereo unspecified)	1%	.	0%	-20%	4%
COc1ccc(NC(=O)c2cccc(N3C(=O)C4C5C=CC(C6CC56)C4C3=O)c2)cc1 (stereo unspecified)	2%	.	0%	21µM*	-12%
CN1C=CC2=C(C#N)C(N)C(C#N)(C#N)C(c3ccccc3)C2C1 (stereo unspecified)	11µM*	-2%	0%	-13%	-19%
O=C1C=C(NCCO)C(=O)c2cnccc21	.	1%	.	.	.
SMILES	PINK1 expr mod	Epigenetic derep	Nrf2 activator	Nrf2 block	A549 viability
Cc1nnc(N2CCN(c3ccccc3F)CC2)c2c1nnn2Cc1ccccc1Cl	3%	-3%	0%	-19%	3%
Cc1c(Cl)cccc1-c1ccc(C(=O)Nc2ccc3oc(-c4cccnc4)nc3c2)o1	5%	0%	3%	?	0%
COc1ccc(/C=C2\SC(=S)N(CCCC(=O)NNC(=O)c3ccccc3O)C2=O)cc1	3%	-1%	-3%	13µM*	-8%
CC1CCCC(NC(=O)CCNS(=O)(=O)c2ccc(Br)cc2)C1C (stereo unspecified)	1%	1%	1%	15µM*	?
COc1ccc2[nH]c3c(c2c1)CCN1C(=O)C(CC(=O)NCCc2ccccn2)C[C@H](C(=O)N2CCCCC2)[C@@]31CCc1ccccc1 (stereo partly specified)	0%	.	0%	21µM*	-27%
COc1ccc(CC(=O)Nc2cccc(S(=O)(=O)N3CCCCC3)c2)cc1	3%	.	2%	?	-2%
Cc1csc2c(=O)sc(NC(=O)c3cccs3)nc12	3%	-3%	3.5µM*	?	-11%
CCN(CC)CCNc1cccc2sc3ccccc3c(=O)c12	-2%	.	3%	.	.
Cc1ccccc1NCc1ccc(O)c2ncccc12	11µM*	?	0%	?	?
O/N=C(/C[n+]1cccc(Br)c1)c1ccc2ccccc2c1	0%	.	.	.	.
COC(=O)C1=C(C)Nc2nnnn2C1c1cccnc1 (stereo unspecified)	2%	-1%	0%	.	12%
CCOC(=O)C1=C(C)N=c2s/c(=C\c3cccc(OCC(=O)O)c3)c(=O)n2C1c1ccccc1OC (stereo unspecified)	2%	.	0%	2%	-19%
Cc1ccc(C(=O)NCCC2=CCCCC2)cc1S(=O)(=O)N1CCCCC1	22%	.	7%	23µM*	?
CCCCN(C)C(=O)c1oc2ccc(S(=O)(=O)N3CCCCCC3)cc2c1C	3%[38.3 µM]	-2%	3%	16µM*	-13%
CCOC(=O)c1cccc(NC(=O)c2ccc(NC(=O)c3ccco3)cc2)c1	3%	.	5%	21µM*	-11%
C[C@H](CO)N1C[C@H](C)[C@@H](CN(C)Cc2ccc(Oc3ccccc3)cc2)Oc2c(NC(=O)C3CC3)cccc2C1=O	4%	.	-5%	23µM*	-17%
CCCN(CC(=O)Nc1ccc(Cl)cc1Cl)C(=O)/C=C/c1ccco1	0%	?	11µM*	12%	-4%
CCOC(=O)Cc1csc(NC(=O)c2sc3nc4ccc(CC)cc4cc3c2N)n1	40µM*	?	8%	2%	-1%
O=C(C=Cc1cccs1)c1cccs1	-2%	.	22µM*	1%	0%
CCCn1nc(C(=O)Nc2nc(-c3ccccn3)cs2)c2ccccc2c1=O	6%	.	3%	8.2µM*	-23%
Cc1ccc(-c2cc(C(=O)N3N=C(C(F)F)CC3(O)C(F)F)c3ccccc3n2)cc1C (stereo unspecified)	10µM*	12%	-1%	?	0%[1.84 µM]
Cc1ccc(NC(=O)c2ccc3c(c2)CCC(=O)N3)cc1C	.	.	.	5%	2%
